The source of these data is PubChem BioAssay (NCATS).

Test [1] concerns Zika virus NS2B-NS3 protease (unlinked complex). The test is described as follows: Primary screen GU Rhodamine qHTS for Zika virus inhibitors: Unlinked NS2B-NS3 protease assay (AID 1347159). Also: nearly all actives have a fitted effect of over 60% in size. The procedure, abridged:
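Compounds, tested up to 114 microM, were incubated for 15 minutes with 25 nM unlinked NS2B-NS3 protease at pH 8.0. Cleavage of 1.5 microM Rhodamine110 substrate was then followed by fluorescence for 15 minutes.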
A general note: Quantitative high-throughput screening tests each substance at several concentrations.

Test [2] has as its system Zika virus NS2B-NS3 protease (linked construct). The test is described as follows: Primary screen NINDS Rhodamine qHTS for Zika virus inhibitors (AID 1347160). Also: nearly all actives have a fitted effect of over 55% in size. The procedure, abridged:
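Percent inhibition, normalized to uninhibited and enzyme-free controls, is fitted to a 4-parameter Hill equation. Fluorescence change comes from a 15-min cleavage of 1.5 microM bis-peptide Rhodamine110 substrate by 25 nM linked NS2B-NS3 at room temperature.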

Records with an inconclusive call do not appear. A number with no mark means an inactive call. Active and inactive are the calls of the source. Calls follow the shape of the dose curve; as a rule, active = well fitted inhibition curve with a large enough effect; inconclusive = small, poorly fitted or top-dose-only effect; inactive = no such curve, though single readings can be large or run the other way.
% is scaled to controls: 0 for no effect and ±100 for the full control effect.

With `CC(=O)OC[C@@]12[C@H](O)C[C@@H](C)[C@]3(C[C@@H](c4ccoc4)OC3=O)[C@H]1C[C@H](O)C[C@]21CO1`, the Potency entry in test [1] and in test [2] was “inactive” throughout.
As to `CC1C(=O)CC2C3C(O)CC(C(=O)O)C12CC3(C)C` (stereo not drawn), the Potency result in test [1] and in test [2] was “inactive” each time.
`CC(C)[C@H]1CCC(CO)=C[C@@H]1/C=C(\CO)C(=O)O`: the Potency result in test [1] and in test [2] was “inactive” in each case.
With `CNC(=O)c1ccc(Nc2ncc(C(F)(F)F)c(NCc3nccnc3N(C)S(C)(=O)=O)n2)cc1`, the Potency entry in test [1] and in test [2] was “inactive” throughout.
As to `COC1=CC(=O)O[C@@H](CCc2ccccc2)[C@@H]1O`, the Potency result in test [1] and in test [2] was “inactive” each time.
In the case of `CCOC(=O)[C@H](CCc1ccccc1)CC1(C(=O)N[C@H]2CCc3ccccc3N(CC(=O)O)C2=O)CCCC1`, the Potency result in test [1] and in test [2] was “inactive” each time.
For the compound `C=C[C@H]1[C@H](O[C@@H]2O[C@H](CO[C@@H]3OC[C@](O)(CO)[C@H]3O)[C@@H](O)[C@H](O)[C@H]2O)OC=C2C(=O)OCC[C@H]21`, the Potency entry in test [1] and in test [2] was “inactive” in each case.
Take `NC(Cc1c[nH]c2ccccc12)C(=O)NC(CCC(=O)O)C(=O)O` (stereo not drawn): the Potency entry in test [1] and in test [2] was “inactive” each time.
Consider `C=C(C)C(C)C1OC23CC4(CO2)C(CCC2C5(C)CCC(OC6OCC(O)C(OC7OC(CO)C(O)C(OC8OCC(O)C(O)C8O)C7O)C6OC6OC(CO)C(O)C6O)C(C)(C)C5CCC24C)C3C(C)(O)C1OC(C)=O` (stereo not drawn), for which the Potency result in test [1] and in test [2] was “inactive” throughout.
As for `C[C@@H]1O[C@@H](O[C@@H]2[C@@H](O)[C@H](O[C@@H]3[C@@H](O)[C@@H](O)[C@H](O[C@H]4[C@H](OC(=O)[C@]56CCC(C)(C)C[C@H]5C5=CCC7[C@@]8(C)C[C@H](O)[C@H](O[C@@H]9O[C@@H](C)[C@H](O)[C@@H](O)[C@H]9O)[C@@](C)(CO)C8CC[C@@]7(C)[C@]5(C)C[C@H]6O)O[C@H](C)[C@H](O)[C@@H]4O)O[C@H]3C)OC[C@H]2O)[C@H](O)[C@H](O)[C@H]1O` (stereo partly drawn), the activity change, negative = inhibition in test [1] was -9.55% [at 19.1 µM]; in test [2], 4.29% [at 10.7 µM].
Regarding `COC1=CC(=O)O[C@@H](/C=C/c2ccccc2)[C@@H]1O`, the Potency result in test [1] and in test [2] was “inactive” in each case.
Consider `C=CC(C)(CC/C=C(\C)CC/C=C(\C)CC(O)/C=C(\C)C(=O)O)O[C@@H]1O[C@H](CO)[C@@H](O)[C@H](O)[C@H]1O[C@@H]1O[C@H](CO)[C@@H](O)[C@H](O)[C@H]1O` (stereo partly drawn), for which the Potency entry in test [1] and in test [2] was “inactive” in each case.
In the case of `COC(=O)C[C@@H]1C(C(=O)O)=CO[C@@H](O[C@@H]2O[C@H](CO)[C@@H](O)[C@H](O)[C@H]2O)/C1=C\COC(=O)/C=C\c1ccccc1`, the Potency entry in test [1] and in test [2] was “inactive” each time.
Consider `C=C1CC[C@@H]2[C@](C)(CO[C@@H]3O[C@H](CO)[C@@H](O)[C@H](O)[C@H]3O)CCC[C@@]2(C)[C@@H]1CCC1=CCOC1=O`, for which the Potency result in test [1] and in test [2] was “inactive” in each case.
For `OC[C@H]1O[C@@H](n2cnc3c(NCc4ccc(O)cc4)ncnc32)[C@H](O)[C@@H]1O`, the Potency entry in test [1] and in test [2] was “inactive” in each case.
As for `NC(=O)c1ccc(OCC2NC(=O)C3CCCN3C2=O)cc1` (stereo not drawn), the Potency entry in test [1] and in test [2] was “inactive” in each case.
On to `COc1ccc(C)c2sc(NC(=O)c3ccncc3)nc12`, for which the Potency result in test [1] and in test [2] was “inactive” each time.
Take `C[C@@H]1CCC2C(C)(C)[C@H](O)CC[C@]2(C)[C@@]12Cc1c(O)cc3c(c1O2)CN(CCO)C3=O` (stereo partly drawn): the Potency result in test [1] and in test [2] was “inactive” in each case.
On to `C=C1CC2C3(C)C(O)CC(=O)C(C)(C)C3C(OC(C)=O)C(OC(C)=O)C2(C)C2C(=O)OC(C)(C(=O)OC)C(=O)C12C` (stereo not drawn), for which the Potency result in test [1] and in test [2] was “inactive” each time.
On to `CO[C@@]12CC3[C@@H]([C@@H](O)[C@@H](OC(C)=O)C4[C@](C)(COC(C)=O)CCC[C@]34C)[C@@H](C)C1=CC(=O)O2` (stereo partly drawn), for which the Potency entry in test [1] and in test [2] was “inactive” throughout.
In the case of `CC1OC(O[C@H]2[C@@H](O)C[C@@]3(C)C([C@H](O)C[C@]4(C)C3CC=C3C5CC(C)(C)CC[C@]5(C(=O)OC5OC(CO)C(O)C(O)C5OC5OCC(OC6OCC(OC7OCC(O)C(O)C7O)C(O)C6O)C(OC6OCC(O)(CO)C6O)C5O)CC[C@]34C)[C@]2(C)CO)C(O)C(O)C1O` (stereo partly drawn), the values for the activity change, negative = inhibition in test [1] and in test [2] were 27.1% [at 19.1 µM] and -1.39% [at 10.7 µM], respectively.
Turning to `O=C(/C=C/c1ccccc1)OCC1=CC[C@@H]2C(C(=O)O)=CO[C@@H](O[C@@H]3O[C@H](CO)[C@@H](O)[C@H](O)[C@H]3O)[C@H]12`, the Potency entry in test [1] and in test [2] was “inactive” in each case.
In the case of `Cc1ccc(C(=O)Nc2ccc(Oc3cc4cnn(C)c4cc3-c3cn[nH]c3)c(F)c2)c(=O)n1-c1ccc(F)cc1`, the Potency result in test [1] and in test [2] was “inactive” throughout.
`Nc1ncnc2c1ncn2[C@H]1CCCO1`: the Potency result in test [1] and in test [2] was “inactive” each time.
